# Test results: the supplement of paper PMC6555819
# Tests used:
# Assay in all cases: PBM binding z-score (relative to random genomic background probes); higher = stronger binding; sequences stand for … in GC…GCGATTGACAGCGTAGAATGAAGG
# [1] = tested on: RARb homodimer (NR concentration 270 nM)
# Procedure, shortened: (§1)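 Random background probes are the reference for binding z-scores. These scores derive from regression-normalized fluorescence on custom Agilent 4×180K protein-binding microarrays incubated 1 h with ligand-free nuclear receptor dimers. Binding was detected with antibodies against each partner (one per run).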
# [2] = tested on: RARg:RXRa (NR concentration 270 nM, RXRa partner concentration 90 nM)
# Procedure, shortened: as §1
# [3] = tested on: RARg homodimer (NR concentration 270 nM)
# Procedure, shortened: as §1
# [4] = tested on: RXRa DBDmut IVT, anti-RXR (DBD mutation: RXRa K156A/R161A, NR concentration 90 nM)
# Procedure, shortened: as §1
# [5] = tested on: RXRa homodimer (NR concentration 180 nM)
# Procedure, shortened: as §1
# [6] = tested on: THRa:RXRa (NR concentration 90 nM, RXRa partner concentration 90 nM)
# Procedure, shortened: as §1
# [7] = tested on: THRa homodimer (NR concentration 90 nM)
# Procedure, shortened: as §1
# [8] = tested on: VDR homodimer (NR concentration 270 nM)
# Procedure, shortened: as §1
Sequence,PBM binding z-score [1],PBM binding z-score [2],PBM binding z-score [3],PBM binding z-score [4],PBM binding z-score [5],PBM binding z-score [6],PBM binding z-score [7],PBM binding z-score [8]
AGTCAAAGTTCAGGACGAGGTAACGGAAAGCACG,3.17,4.69,4.86,2.73,2.96,3.79,1.74,1.79
TCATATAGGTTAATGCTAGGTGAAAGTCCGATCT,1.41,1.98,1.16,1.64,1.48,2.53,1.08,0.748
CCTACTGGGCCATCAGGTCATTCATATCAACGTT,2.53,1.94,1.92,0.469,1.3,3.03,3.02,2.34
CCGACTGGGGCAGACAGGTTACCATACCATCCGG,0.849,0.341,0.456,-0.96,0.238,-0.0397,0.0396,-0.23
TGAATTAGGTTAAAGATCAGGGAACGTGGCGTCG,-0.0287,0.954,0.891,-0.199,1.58,0.806,0.0277,0.326
AGAATGAGGTTATAGGTAGATCAGGGAAGAAAGT,1.39,1.63,1.08,1.35,2.15,2.45,1.42,1.24
CGACCAAGGTCAAGGTCAGTGAAAGAGACTCGAA,4.91,6.66,7.49,3.4,6.54,4.31,2.79,2.52
CTAACTAGGTCAAGAGGTCAAAGTCCGCTTCCCG,5.82,8.23,7.39,2.89,8.23,4.27,2.29,4.55
TAGCCTAGGTCAGATTGGGCCAGTATACGCTATA,2.06,2.79,3.72,-0.225,1.25,3.56,-0.0542,-0.257
AGAATGAGGTTATACGTAGATCCGGGAAGAAAGT,0.443,1.39,0.944,1.78,1.82,1.94,0.512,0.912
AGTCAAAGATCAGGACGAGGTAACGTAAAGCACG,-0.273,0.544,0.425,-0.798,0.431,2.27,1.16,-0.321
ACAGACAGGTGAGTGAAGGTAACGCAGCTGGACG,0.215,0.259,0.522,-0.546,0.362,1.83,-0.423,-0.319
ACTAGCAGGCCAAGCTTGGGTCACTCAAACAAAG,2.07,2.09,1.49,-0.187,0.849,2.18,0.602,-0.227
TCGAGTATGTTAGGGGCATTCAGAATGGCGTCGA,0.285,-0.134,-0.085,1.26,0.27,0.709,-0.0845,1.66
ACTATTAGTTGACTTAGGGCAACCGCTACGACGC,0.908,0.58,0.586,0.636,0.331,1.39,0.625,0.173
TCTATTAGTTGAAGGGCAATCGACGAGTCCGTTT,0.87,0.355,0.467,1.61,0.559,0.0989,-0.0938,1.42
TCCTATAGGTAAAAGGTGAAAGTCGGTGTGGTAA,1.55,1.83,0.492,1.1,2.64,1.56,0.0134,-0.175
CCGGCTGGGGCAGAAAGGTTACCATACCATCCGG,2.18,1.68,1.35,-1.28,1.74,0.969,-0.459,-0.229
CGTCCAAGGTCAGCAGGTCAGTTAAAGCGACGTG,5.1,6.48,7.2,2.34,5.18,4.27,2.96,1.71
TCTTGTAGATCAATAGAGGTTAAGATAGTGCGCT,1.21,0.947,0.501,0.749,1.75,2.51,-0.429,0.0861
CAAACTAGGTCACCGGAAGGTCTAAGTCCGCATG,4.28,5.48,5.56,1.58,3.87,3.88,2.22,1.68
GCGACTGGGGCAAACCAGGTTACCATAAGGTTGG,1.29,0.596,0.516,-0.486,0.616,3.93,0.684,-0.202
GCTAACGGGTCAAAGGTTATAGCATGAATAGAAT,3.09,6.57,4.55,1.87,8.85,3.65,-0.286,1.33
ACTAGCACGCCAAGGGTCACTCAAGATTAGTCCG,3.93,3.88,3.91,1.02,3.73,2.86,0.515,1.49
AGAATGAGGTTACCAAAGATCCGGGAAACGCTTG,0.848,1.96,1.65,1.05,2.5,2.61,0.714,0.252
TTACCAAGATGAAAGGTCGTTGATGCACGCCTTG,1.55,1.58,0.973,0.753,2.49,1.27,-0.262,1.53
TCATATAGGTAAAGGAGAAAGTCGAACGATATGA,-0.643,0.547,0.358,0.825,0.676,-0.227,-0.866,-0.11
TGAATGAGGTTAAAGATCAGCGAACGTGGCGTCG,0.498,2.34,1.26,1.56,3.59,2.39,0.17,0.749
